The values below come from PubChem BioAssay (NCI).

What all share (test): NCI-60 one-dose screen, 48 h (100 = growth as untreated, 0 = no growth, -100 = all killed)
The subject of test [1] is MCF7 breast. The following applies: 10 µM unless noted.
Test [2] deals with MOLT-4 leukemia. The following applies: 10 µM.
Test [3] deals with SR leukemia. Conditions: 10 µM.
Test [4] deals with RPMI-8226 leukemia. Conditions: 10 µM.
In test [5] the test system is OVCAR-5 ovarian. The following applies: 10 µM.
In test [6] the test system is OVCAR-4 ovarian. Conditions: 10 µM.
Test [7] concerns SK-OV-3 ovarian. Conditions: 10 µM.
Test [8] concerns IGROV1 ovarian. Conditions: 10 µM.
The test system of test [9] is OVCAR-3 ovarian. The following applies: 10 µM.
Test [10] relates to HS 578T breast. Conditions: 10 µM.
The subject of test [11] is NCI/ADR-RES ovarian. The following applies: 10 µM.
In test [12] the test system is T-47D breast. The following applies: 10 µM.
Test [13] relates to BT-549 breast. Conditions: 10 µM.
Test [14] concerns MDA-MB-435 melanoma. Conditions: 10 µM.
Test [15] relates to SW-620 colon. The following applies: 10 µM.
Test [16] relates to HCT-116 colon. Conditions: 10 µM.
For test [17], the system named is HCC-2998 colon. The following applies: 10 µM.
The test system of test [18] is KM12 colon. Conditions: 10 µM.
For test [19], the system named is OVCAR-8 ovarian. Conditions: 10 µM.

The structures appear in SMILES notation. Values joined by “and” are separate entries in the source; they are usually repeats but may differ in a detail not shown here. Equal values may be shown once. This is part of a sample that, as a whole, favours compounds with a hit. Of some 83,000 tested, about 20% had one in any assay.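 Single-dose data. Exposure time 48 hours. Values below 10 considered active.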 Active and inactive are the calls of the source.

Consider `C[C@H]1CC[C@@]2(NC1)O[C@H]1C[C@H]3[C@@H]4CC[C@H]5C[C@@H](O)CC[C@]5(C)[C@H]4CC[C@]3(C)[C@H]1[C@@H]2C`, for which, in [1], the growth is 29.5% [100 µM] (inactive) and 25.5% [100 µM] (inactive).
For the compound `COC(=O)C1C(O)C(C)C(O)C(C)/C=C\C=C(C)C(=O)Nc2c(C)c(OC(C)=O)c3c(c2O)C(=O)C(C)=C2OCOC(=C23)C(C)=CC(C)(O)C(O)C(C)C1O` (configuration not stated), the growth in test [2] was 51.9% (inactive); in test [3] it was 49.3% (inactive); in [4], 95.3% (inactive); in test [5], 77% (inactive); in test [6], 79.4% (inactive); in [7], 108% (inactive). The growth is 58.7% (inactive) in test [8]; 105% (inactive) in test [9]; 81.7% (inactive) in test [10]; 105% (inactive) in [11]; 100% (inactive) in test [12]; 121% (inactive) in test [13]. Moreover, the growth was 100% (inactive) in [14]; 94.2% (inactive) in [15]; 93.6% (inactive) in [1]; 99.9% (inactive) in test [16]; 91.6% (inactive) in [17]; 102% (inactive) in test [18].
Turning to `C[CH2][Hg][S]c1ccccc1C(=O)O`, the growth is 0.484% (active) in test [2]; -5.7% (active) in test [3]; -17.6% (active) in test [4]; -98.1% (active) in [19]; -36.6% (active) in test [6]; 21.1% (inactive) in [7]. Also, the growth in test [8] is 16.9% (inactive); in [9], -100% (active); in test [10] it was -1.53% (active); in test [11], -13.9% (active); in test [12], -80% (active); in test [13], -73.4% (active). The growth was -12.7% (active) in [14]; -87% (active) in [15]; -95.9% (active) in [1]; -88.9% (active) in [16]; 69.9% (inactive) in test [18].
As for `COc1cc2c3cc1Oc1c(OC)c(OC)cc4c1C(Cc1ccc(cc1)Oc1cc(ccc1O)CC3N(C)CC2)N(C)CC4` (configuration not stated), the growth in test [1] was 33.8% [100 µM] (inactive) and -96.4% [100 µM] (active).
`O=[N+]([O-])c1ccc(N(CCO)CCO)c2c1no[n+]2[O-]`: the growth was -24.4% (active) in test [2]; -53.7% (active) in test [4]; 2.5% (active) in test [19]; 18.5% (inactive) in test [5]; -25.8% (active) in test [6]; -35.8% (active) in test [7]. The growth was -65.9% (active) in test [9]; -30.8% (active) in test [10]; 18.3% (inactive) in [11]; -14.9% (active) in [12]; -61.3% (active) in test [13]; 2.88% (active) in test [14]. Further, the growth in [15] was 0.768% (active); in [1] it was 6.05% (active); in test [16] it was -68.3% (active); in test [17], -46.9% (active); in test [18] it was -40.1% (active).
Regarding `O=[N+]([O-])c1cc[n+]([O-])c2ccccc12`, the growth in test [2] is 3.5% (active); in [4] it was -7.21% (active); in test [19] it was -31.1% (active); in test [5] it was -13.7% (active); in test [6] it was -99.6% (active); in test [7] it was -18.4% (active). Further, the growth in test [8] is -24.3% (active); in [9], 4.56% (active); in test [10], 18.7% (inactive); in test [11] it was -55.1% (active); in test [12], -20.5% (active); in test [13], -65.9% (active). The growth in test [14] is -70.7% (active); in test [15], -69.3% (active); in [1] it was -16.7% (active); in test [16], -71.2% (active); in [17], -94.5% (active); in [18] it was -89.5% (active).
With `CCOC(=O)c1[nH]cnc1/N=N/N(C)N`, in [1], the growth was 69.3% [100 µM] (inactive) and -85.5% [100 µM] (active).
Consider `CC[C@@H](C)[C@@H]1NC(=O)C(NC(=O)C(CC(C)C)N(C)C(=O)C2CCCN2C(=O)C(C)O)C(C)OC(=O)C(Cc2ccc(OC)cc2)N(C)C(=O)C2CCCN2C(=O)C(CC(C)C)NC(=O)C(C)C(=O)C(C(C)C)OC(=O)C[C@H]1O` (some centres not stated), for which the growth in [2] is -15.8% (active); in test [3], 1.46% (active); in test [4], -27.5% (active); in test [5], -71.8% (active); in [6] it was -30.8% (active); in [7], -38.5% (active). Moreover, the growth in test [8] was -40.4% (active); in test [9], -39.6% (active); in [11], -43.2% (active); in [12], -32.5% (active); in test [13], -74.2% (active); in test [14], -91.8% (active). The growth is -45.5% (active) in test [15], -27.7% (active) in test [1], -28.8% (active) in test [16] and -49.8% (active) in test [18].
In the case of `CC(=O)Nc1c2sscc-2n(C)c1=O`, the growth is -58% (active) in [2]; -27.4% (active) in test [3]; -51.8% (active) in test [4]; -60.4% (active) in [5]; -96.4% (active) in test [6]; -100% (active) in test [7]. For the same compound, the growth was -88.4% (active) in [8]; -100% (active) in [9]; -57% (active) in test [10]; -94.8% (active) in test [11]; -87.4% (active) in test [12]; -96.4% (active) in test [13]. Also, the growth is -93.7% (active) in [14]; -99% (active) in test [15]; -60.9% (active) in [1]; -100% (active) in [16]; -100% (active) in test [17]; -100% (active) in test [18].
Consider `COC12C(COC(N)=O)C3=C(C(=O)C(C)=C(N)C3=O)N1CC1C2N1C` (configuration not stated), for which the growth in test [2] was 7.02% (active); in test [3], 4.38% (active); in test [4], 51.7% (inactive); in [5] it was 67.5% (inactive); in test [6], 70.5% (inactive); in test [7] it was 54.7% (inactive). In addition, the growth in [8] is 24.4% (inactive); in [9], 79.2% (inactive); in [10], 67.1% (inactive); in test [11] it was 66.9% (inactive); in test [12], 52.8% (inactive); in test [13], 60% (inactive). Moreover, the growth is 68.6% (inactive) in test [14]; 36.8% (inactive) in test [15]; 27.5% (inactive) in test [1]; 44.3% (inactive) in test [16]; -4.28% (active) in test [17]; 64.2% (inactive) in [18].
For `CCOP(=O)(OCC)/C(C#N)=C/c1ccc(Br)cc1`, the growth was 92% (inactive) in [2]; 54.9% (inactive) in test [4]; 100% (inactive) in [19]; 90.7% (inactive) in [5]; 98.4% (inactive) in test [6]; 97.4% (inactive) in test [7]. The growth was 112% (inactive) in test [9]; 100% (inactive) in [10]; 107% (inactive) in [11]; 90.8% (inactive) in [12]; 104% (inactive) in test [14]; 105% (inactive) in test [15]. Further, the figures for the growth in test [1], in test [16] and in test [18] were 92% (inactive), 101% (inactive) and 109% (inactive), respectively.
In the case of `C[C@@H]1C[C@@H]([C@H](O)CC2CC(=O)NC(=O)C2)C(=O)[C@@H](C)C1`, the growth in test [2] is 3.71% (active); in test [3] it was 13.8% (inactive); in [19] it was 3.4% (active); in test [5], 8.45% (active); in test [6], 12.8% (inactive); in test [7], 10.9% (inactive). Also, the growth is 11.3% (inactive) in [8]; 4.14% (active) in test [9]; 7.45% (active) in test [10]; 0.354% (active) in test [11]; 1.15% (active) in test [12]; 3.02% (active) in test [13]. The growth was 9.77% (active) in test [14]; 8.04% (active) in [15]; 9.88% (active) in test [1]; 0.0527% (active) in test [16]; 5.65% (active) in [18].
On to `CC(C)(C)OOC(=O)/C=C\C(=O)OOC(C)(C)C`, for which the growth was 107% (inactive) in test [2]; 93.5% (inactive) in test [3]; 112% (inactive) in test [4]; 97.4% (inactive) in test [19]; 99.3% (inactive) in [5]; 104% (inactive) in [6]. Besides, the growth was 108% (inactive) in test [7]; 113% (inactive) in [9]; 113% (inactive) in test [10]; 109% (inactive) in test [11]; 101% (inactive) in test [12]; 104% (inactive) in test [13]. Further, the growth is 119% (inactive) in test [14]; 98.7% (inactive) in test [15]; 98.7% (inactive) in [1]; 106% (inactive) in test [16]; 94.6% (inactive) in test [18].
As to `Cc1ccc(NC(=O)CBr)cc1`, the growth is 98.4% (inactive) in test [2]; 89.5% (inactive) in test [3]; 102% (inactive) in test [4]; 109% (inactive) in [5]; 102% (inactive) in [6]; 86.1% (inactive) in test [7]. Further, the growth in test [9] is 112% (inactive); in test [10], 107% (inactive); in [11], 106% (inactive); in test [12] it was 98.5% (inactive); in test [13], 139% (inactive); in [14] it was 102% (inactive). Further, the growth in [15] was 92.8% (inactive); in [1], 93.5% (inactive); in test [16] it was 106% (inactive); in test [18], 109% (inactive).
As for `O=C1C=Cc2ccccc2C1=O`, the growth in [2] was 95.2% (inactive); in [3], 61.8% (inactive); in [4], 93.6% (inactive); in test [19], 87.9% (inactive); in test [5], 120% (inactive); in test [7], 71.9% (inactive). The growth in [8] was 77.7% (inactive); in test [9], 96.9% (inactive); in test [10], 90.9% (inactive); in test [11], 93.8% (inactive); in test [12] it was 97.2% (inactive); in test [14], 5.35% (active). The growth in test [15] was 50.5% (inactive); in [1], 66.1% (inactive); in test [16], 87.7% (inactive); in [18], 110% (inactive).
`NNc1ccccc1`: the growth in [2] was 73.1% (inactive); in test [3], 53% (inactive); in test [19], 100% (inactive); in test [5], 90.2% (inactive); in test [6], 102% (inactive); in test [7] it was 99.6% (inactive). In addition, the growth in test [8] is 88.4% (inactive); in test [9], 97.7% (inactive); in test [10], 109% (inactive); in test [11], 83.1% (inactive); in test [12], 53.9% (inactive); in [14] it was 88.6% (inactive). Besides, the growth in test [15] is 64.5% (inactive); in test [1], 86.8% (inactive); in test [16], 78.4% (inactive); in test [18], 64.7% (inactive).
